Screening data as filed in PubChem BioAssay.
This is a sample that favours compounds with a hit; in the whole collection about 9.6% have one here.
USP30 inh – inhibitors of human USP30 deubiquitinase; Q70CQ3; purified USP30, Ub-rhodamine cleavage fluorescence; inhibition, % at 25 µM; 5.3% of 47,000 active
USP17 inh – inhibitors of human USP17 deubiquitinase | A8MUK1 | purified USP17, Ub-rhodamine cleavage fluorescence, 3 h | inhibition, % at 50 µM | 6.5% of 47,000 active
Target sequence (A8MUK1 whole entry, looked up): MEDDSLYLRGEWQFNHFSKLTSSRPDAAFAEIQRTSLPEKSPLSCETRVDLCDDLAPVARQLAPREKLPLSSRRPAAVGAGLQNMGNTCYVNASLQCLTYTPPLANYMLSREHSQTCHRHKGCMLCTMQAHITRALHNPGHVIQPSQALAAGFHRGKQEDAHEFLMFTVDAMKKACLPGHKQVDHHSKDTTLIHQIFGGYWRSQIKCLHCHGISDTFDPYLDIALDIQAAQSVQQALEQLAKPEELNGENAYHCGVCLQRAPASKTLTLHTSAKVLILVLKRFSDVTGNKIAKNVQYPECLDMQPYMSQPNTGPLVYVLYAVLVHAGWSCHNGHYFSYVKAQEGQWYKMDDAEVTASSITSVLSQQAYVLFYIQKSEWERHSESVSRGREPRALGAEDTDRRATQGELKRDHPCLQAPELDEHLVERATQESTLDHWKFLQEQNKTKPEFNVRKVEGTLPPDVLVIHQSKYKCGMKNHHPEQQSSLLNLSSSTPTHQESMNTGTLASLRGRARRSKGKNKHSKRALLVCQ
Numbers without * were called inactive. No stated cut-off is given here; in the data, active means inhibition above about 30%; inactive means the rest.

Screening COc1ccc2nc(NC(=O)CCn3c(-c4ccccc4)cc(C(C)=O)c3C)sc2c1 returned USP30 inh 7.3 and USP17 inh 6.5.
Screening Cc1ccc(Cn2cnc3c(nnn3-c3cccc(F)c3)c2=O)cc1 returned USP30 inh 17.7 and USP17 inh 47.0*.
Screening CCOc1ccc(S(=O)(=O)NCc2ccccc2Cl)c2ccccc12 returned USP30 inh 45.4* and USP17 inh 32.2*.
FC(F)(F)c1ccnc(N2CCN(Cc3c[nH]c4ccccc34)CC2)c1 was read as USP30 inh -23.3 and USP17 inh -16.1.
`CCc1ccccc1N1CC(c2nnc(NC(=O)CCc3ccccc3)s2)CC1=O` (stereo not drawn) gave USP30 inh -7.2 and USP17 inh 30.2*.
For CC(C)(C)c1ccc(/C=C/C(=O)Nn2cnnc2)cc1 the results were USP30 inh -28.6 and USP17 inh -12.4.
`CNC(=O)c1sc2ccccc2c1C1CCN(S(=O)(=O)N2CCOCC2)C1` (stereo not drawn) gave USP30 inh -2.8 and USP17 inh -5.6.
Screening Cc1sc2ncn3c(=O)n(CC(=O)Nc4ccc(F)c(Cl)c4)nc3c2c1C returned USP30 inh 16.2 and USP17 inh 52.7*.
For O=c1cc(-c2ccc(F)cc2)oc2ccc(F)cc12 the results were USP30 inh -0.3 and USP17 inh 30.6*.
`COc1ccc(-c2noc(CNC(=O)C(C)(C)Oc3ccc(Cl)cc3)n2)cc1OC` gave USP30 inh -12.8 and USP17 inh -5.2.
`CCOC(=O)c1cnn(-c2ccc(C(=O)Nc3ccc(C)c(Cl)c3)cc2)c1N` gave USP30 inh 15.4 and USP17 inh 61.8*.
For Cc1nc2cc(N3CC(C(=O)NCc4ccccc4)CC3=O)ccc2o1 (stereo not drawn) the results were USP30 inh 19.1 and USP17 inh 13.8.
Screening CN(c1cccc(Cl)c1)S(=O)(=O)c1cccc(C(=O)OCC(=O)N(Cc2ccccc2)C(C)(C)C)c1 returned USP30 inh 6.0 and USP17 inh 0.0.
COc1ccc(CCn2c(-c3ccc(F)cc3)nc3c(c(=O)c4ccccc4n3C)c2=O)cc1OC was read as USP30 inh 29.6 and USP17 inh 20.0.
For COc1ccc(Cl)cc1NC(=O)c1ccc(S(=O)(=O)N2CCCCC2)cc1 the results were USP30 inh -1.6 and USP17 inh -13.5.
O=C(Cc1cc(-c2ccc(F)cc2)on1)NCc1ccccc1 was read as USP30 inh 0.0 and USP17 inh 59.8*.
Screening COc1ccccc1CNC(=O)CCCCn1c(=O)c2ccccc2n(CC(=O)Nc2ccc(C)cc2C)c1=O returned USP30 inh 41.6* and USP17 inh 20.9.
Cc1cc(NC(=O)CSc2nnc(-c3ccc4c(c3)OCCO4)o2)no1 was read as USP30 inh -0.2 and USP17 inh 11.2.
Screening Cc1cc(=O)[nH]c(C2CN(CC(=O)N3CCCCC3)CCO2)n1 (stereo not drawn) returned USP30 inh -5.1 and USP17 inh -5.6.
For Cc1ccc(C(=O)O)cc1NC(=O)C(Sc1cccc(NC(=O)c2ccccc2C)c1)c1ccccc1 (stereo not drawn) the results were USP30 inh 78.4* and USP17 inh 91.7*.
`Cc1cc(C(=O)Nc2ccccc2Cl)cc2c1N(C)S(=O)(=O)c1ccccc1-2` gave USP30 inh 23.2 and USP17 inh 6.1.
`C=C(NC(=O)C(=C)NC(=O)c1ccc2c(n1)-c1coc(n1)C(=C)NC(=O)C(=C)NC(=O)c1nc(oc1C)C(=C)NC(=O)C(C(C)(C)O)NC(=O)C(=C)NC(=O)c1nc(oc1C)/C(=C/C)NC(=O)C(C(C)O)NC(=O)c1csc-2n1)C(N)=O` (stereo not drawn) gave USP30 inh -77.9 and USP17 inh 36.2*.
`C1CNCC(CCc2nc(N3CCCC3)nc3c2CNCC3)C1` (stereo not drawn) gave USP30 inh 25.1 and USP17 inh -8.4.
For O=C(NCCc1nc2ccccc2n1Cc1ccccc1F)c1ccc(Cl)cc1 the results were USP30 inh 30.0 and USP17 inh 9.5.
Screening Cn1nc(C2CCCN(S(=O)(=O)c3ccccc3Cl)C2)c2nccnc21 (stereo not drawn) returned USP30 inh -6.7 and USP17 inh -4.7.
Screening CS(=O)(=O)c1ccc(N2CCCN(C(=O)C3CC3)CC2)cc1 returned USP30 inh 1.8 and USP17 inh 15.2.
For COc1cccc2cc(C(=O)NCCOC34CC5CC(CC(C5)C3)C4)c(=O)oc12 the results were USP30 inh 0.2 and USP17 inh -8.9.
For C[C@H](NC(=O)c1cccs1)c1nnc2ccccn12 the results were USP30 inh 30.3* and USP17 inh 12.4.
Screening COc1[nH]c(C/C=C(\C)C/C=C/C(C)=C/C(C)C(O)C2(C)OC2C)c(C)c(=O)c1OC (stereo not drawn) returned USP30 inh -12.2 and USP17 inh -44.2.
Screening CCn1nc(CNC(=O)c2cccc(NC(C)=O)c2)c2ccccc21 returned USP30 inh 9.9 and USP17 inh 4.5.
`Cc1ccc2c(c1)N(Cc1nc(-c3ccc(F)cc3)no1)C(=O)CO2` gave USP30 inh -25.5 and USP17 inh -12.2.
Screening O=C(NCCc1ccc(F)cc1)c1csc2c1CCCC2 returned USP30 inh 15.0 and USP17 inh 4.8.
Screening CC(=O)Nc1ccc(S(=O)(=O)Nc2ccc(Nc3ccc(-n4cccn4)nn3)cc2)cc1 returned USP30 inh 50.2* and USP17 inh 36.3*.
`Cn1cc(NC(=O)Nc2cccc(C(F)(F)F)c2)c2ccccc2c1=O` gave USP30 inh 78.3* and USP17 inh 97.5*.
Screening Cc1ccc(C(=O)NCc2nc(-c3cccc(C(=O)N4CCCCC4)c3)no2)cc1 returned USP30 inh -11.5 and USP17 inh -14.3.
Cc1ccc(Cn2nc(C)c3cc(C(=O)NC4=NCCS4)sc32)cc1 was read as USP30 inh -18.4 and USP17 inh -8.5.
`Cc1nc2ccc(NC(=O)Nc3ccccc3)cc2s1` gave USP30 inh -29.8 and USP17 inh -0.8.
`Fc1ccc(Nc2ncnc3c(-c4ccccc4)noc23)cc1` gave USP30 inh 46.0* and USP17 inh 43.7*.
For Cc1ccc(-n2c(-c3cccs3)cn3c4c(=O)n(C)c(=O)n(C)c4nc23)cc1 the results were USP30 inh -2.4 and USP17 inh 35.9*.
For Fc1ccc(-c2cc(C(F)(F)F)nc(-n3nnc4ccccc43)n2)cc1 the results were USP30 inh 10.6 and USP17 inh 15.5.
COc1cccc(CN2C(=O)CCC[C@@H]3[C@H]2CCN3CC(=O)Nc2ccccc2F)c1 was read as USP30 inh -78.1 and USP17 inh -24.6.
CCCN(CCC)C(=O)CSc1nc2ccccc2c(=O)n1CC was read as USP30 inh 13.4 and USP17 inh 2.9.
`O=C(Nc1ccc(Br)cc1F)c1cc(S(=O)(=O)NCCc2ccccc2)ccc1F` gave USP30 inh 36.0* and USP17 inh 5.3.
`Cc1cccc(O)c1C(=O)O[C@H](C)c1cccc2nc3c(C(=O)O)cccc3nc12` gave USP30 inh -1.9 and USP17 inh 38.5*.
`COc1cccc(C(=O)Cn2nc3n(CCC(C)C)c(=O)c4sccc4n3c2=O)c1` gave USP30 inh 5.9 and USP17 inh -12.6.
For CC1Cc2nc3ccccc3n2CCN1Cc1cccc(C#N)c1 (stereo not drawn) the results were USP30 inh 24.5 and USP17 inh 5.7.
For O=C(Cn1ccc2c(Cl)cccc21)NC1CCN(Cc2ccccc2)CC1 the results were USP30 inh -0.6 and USP17 inh 9.7.
For CN1[C@@H](CCC(=O)N2CCN(c3ccccn3)CC2)CNC(=O)[C@@H]2[C@H]1CCN2Cc1ccc(CO)o1 the results were USP30 inh -24.1 and USP17 inh -10.0.
`Cc1sc(NC(=O)Cn2nnc3ccccc3c2=O)nc1-c1ccc2c(c1)CCN2C(=O)C(C)C` gave USP17 inh 56.1*.
For Cc1nn(-c2nc3ccccc3o2)c2c1C(c1ccc(F)c(F)c1)CC(=O)N2 (stereo not drawn) the results were USP30 inh 20.0 and USP17 inh 0.9.
Cc1ccc(N(Cc2nc3nc(C)cc(=O)n3[nH]2)C(=O)c2cccc(C)c2)cc1 was read as USP30 inh -8.9 and USP17 inh 0.6.
